Values without a mark were called inactive.
Columns and labels:
Assay in all cases: log2 ratio of Biotin-Ahx-Ub-VS probe labelling (fragment/DMSO); higher = less target engagement (more negative = stronger competition), active = hit call of the paper (q ≤ 0.05, log2 ratio ≤ -1)
Details in all cases: compound concentration: 200 uM; treatment time: 3 h
ALG13 = molecular target: T1, ALG13 (UniProt Q9NP73)
T1 sequence (whole entry): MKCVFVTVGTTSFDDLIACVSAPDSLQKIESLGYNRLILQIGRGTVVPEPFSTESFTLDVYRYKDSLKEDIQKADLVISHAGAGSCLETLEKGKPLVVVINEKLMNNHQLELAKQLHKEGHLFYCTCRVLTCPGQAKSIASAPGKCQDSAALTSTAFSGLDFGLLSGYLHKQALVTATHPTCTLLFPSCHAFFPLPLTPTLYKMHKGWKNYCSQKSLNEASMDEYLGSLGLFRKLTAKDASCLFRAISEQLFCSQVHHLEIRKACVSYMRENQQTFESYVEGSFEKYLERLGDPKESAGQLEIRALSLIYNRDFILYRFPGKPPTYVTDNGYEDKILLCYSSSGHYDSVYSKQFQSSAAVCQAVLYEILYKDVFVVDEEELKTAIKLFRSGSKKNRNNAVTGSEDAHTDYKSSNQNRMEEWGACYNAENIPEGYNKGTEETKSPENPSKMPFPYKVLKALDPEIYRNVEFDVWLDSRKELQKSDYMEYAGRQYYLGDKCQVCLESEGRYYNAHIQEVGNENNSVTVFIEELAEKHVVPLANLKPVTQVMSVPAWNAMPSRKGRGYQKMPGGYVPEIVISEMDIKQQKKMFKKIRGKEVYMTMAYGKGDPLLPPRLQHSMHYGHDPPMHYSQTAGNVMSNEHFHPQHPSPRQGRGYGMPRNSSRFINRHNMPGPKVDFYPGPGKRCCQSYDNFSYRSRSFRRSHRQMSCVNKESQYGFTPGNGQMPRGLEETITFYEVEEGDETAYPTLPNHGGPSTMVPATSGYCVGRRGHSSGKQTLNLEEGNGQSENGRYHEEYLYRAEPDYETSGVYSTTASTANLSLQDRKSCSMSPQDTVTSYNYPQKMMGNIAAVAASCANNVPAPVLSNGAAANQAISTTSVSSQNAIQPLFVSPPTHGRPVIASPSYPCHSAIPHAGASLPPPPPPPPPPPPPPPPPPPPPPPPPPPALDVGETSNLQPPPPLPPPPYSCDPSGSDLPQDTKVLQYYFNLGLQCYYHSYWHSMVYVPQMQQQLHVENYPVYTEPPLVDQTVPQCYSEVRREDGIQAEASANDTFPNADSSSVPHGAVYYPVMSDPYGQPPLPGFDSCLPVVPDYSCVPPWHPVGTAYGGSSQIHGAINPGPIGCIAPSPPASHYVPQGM
Outline: (§1)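 HEK293T lysate (495 µg per sample, in Tris/CHAPS/IGEPAL buffer with protease inhibitors) was exposed in triplicate for 3 h to fragment at 200 µM or to vehicle, then to Biotin-Ahx-Ub-VS at 0.5 µM final for 1 h. Labelled DUBs were enriched on NeutrAvidin, digested with LysC and trypsin, and analysed by diaPASEF LC-MS/MS. Spectronaut label-free quantities were normalised to the global median, and values are average log2 ratios of fragment over vehicle from an unpaired t-test. Only proteins with ≥2 unique peptides were used.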

ATXN3 = ATXN3 (UniProt P54252)
Outline: as §1

BAP1 = molecular target: T2, BAP1 (UniProt Q92560)
T2 sequence (whole entry): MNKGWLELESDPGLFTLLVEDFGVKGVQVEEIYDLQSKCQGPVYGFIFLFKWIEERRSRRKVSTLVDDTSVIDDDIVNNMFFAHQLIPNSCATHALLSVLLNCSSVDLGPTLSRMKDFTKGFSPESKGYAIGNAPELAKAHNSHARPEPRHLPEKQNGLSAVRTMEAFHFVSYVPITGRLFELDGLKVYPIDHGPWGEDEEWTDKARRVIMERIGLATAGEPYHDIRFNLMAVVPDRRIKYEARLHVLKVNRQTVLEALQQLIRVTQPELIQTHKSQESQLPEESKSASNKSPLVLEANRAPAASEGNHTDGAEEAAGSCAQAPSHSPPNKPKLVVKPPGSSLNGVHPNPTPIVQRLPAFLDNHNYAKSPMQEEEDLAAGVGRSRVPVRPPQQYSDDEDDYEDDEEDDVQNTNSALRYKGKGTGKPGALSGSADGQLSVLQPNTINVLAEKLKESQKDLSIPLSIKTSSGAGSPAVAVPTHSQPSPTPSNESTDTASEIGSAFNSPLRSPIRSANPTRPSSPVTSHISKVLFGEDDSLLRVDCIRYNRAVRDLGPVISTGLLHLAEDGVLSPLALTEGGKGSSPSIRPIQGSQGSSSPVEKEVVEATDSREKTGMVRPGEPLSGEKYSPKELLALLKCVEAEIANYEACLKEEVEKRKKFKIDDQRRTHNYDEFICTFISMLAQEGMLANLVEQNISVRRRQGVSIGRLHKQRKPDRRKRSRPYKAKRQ
Outline: as §1

EIF3F = EIF3F (UniProt O00303)
Outline: as §1

EIF3H = EIF3H (UniProt O15372)
Outline: as §1

FAM105A = molecular target: T3, FAM105A (UniProt Q9NUU6)
T3 sequence (whole entry): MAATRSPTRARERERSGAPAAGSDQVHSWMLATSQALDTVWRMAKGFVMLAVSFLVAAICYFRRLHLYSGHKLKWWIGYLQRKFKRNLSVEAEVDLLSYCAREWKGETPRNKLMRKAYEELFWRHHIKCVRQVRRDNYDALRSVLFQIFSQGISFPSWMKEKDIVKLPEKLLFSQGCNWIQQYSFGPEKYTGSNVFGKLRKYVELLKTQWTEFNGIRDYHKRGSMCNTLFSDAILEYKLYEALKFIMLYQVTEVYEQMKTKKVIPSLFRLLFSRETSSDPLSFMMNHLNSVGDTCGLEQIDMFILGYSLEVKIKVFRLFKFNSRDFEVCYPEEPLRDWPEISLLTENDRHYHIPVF
Outline: as §1

OTUB1 = OTUB1 (UniProt Q96FW1)
Outline: as §1

OTUD4 = molecular target: T4, OTUD4 (UniProt Q01804)
T4 sequence (whole entry): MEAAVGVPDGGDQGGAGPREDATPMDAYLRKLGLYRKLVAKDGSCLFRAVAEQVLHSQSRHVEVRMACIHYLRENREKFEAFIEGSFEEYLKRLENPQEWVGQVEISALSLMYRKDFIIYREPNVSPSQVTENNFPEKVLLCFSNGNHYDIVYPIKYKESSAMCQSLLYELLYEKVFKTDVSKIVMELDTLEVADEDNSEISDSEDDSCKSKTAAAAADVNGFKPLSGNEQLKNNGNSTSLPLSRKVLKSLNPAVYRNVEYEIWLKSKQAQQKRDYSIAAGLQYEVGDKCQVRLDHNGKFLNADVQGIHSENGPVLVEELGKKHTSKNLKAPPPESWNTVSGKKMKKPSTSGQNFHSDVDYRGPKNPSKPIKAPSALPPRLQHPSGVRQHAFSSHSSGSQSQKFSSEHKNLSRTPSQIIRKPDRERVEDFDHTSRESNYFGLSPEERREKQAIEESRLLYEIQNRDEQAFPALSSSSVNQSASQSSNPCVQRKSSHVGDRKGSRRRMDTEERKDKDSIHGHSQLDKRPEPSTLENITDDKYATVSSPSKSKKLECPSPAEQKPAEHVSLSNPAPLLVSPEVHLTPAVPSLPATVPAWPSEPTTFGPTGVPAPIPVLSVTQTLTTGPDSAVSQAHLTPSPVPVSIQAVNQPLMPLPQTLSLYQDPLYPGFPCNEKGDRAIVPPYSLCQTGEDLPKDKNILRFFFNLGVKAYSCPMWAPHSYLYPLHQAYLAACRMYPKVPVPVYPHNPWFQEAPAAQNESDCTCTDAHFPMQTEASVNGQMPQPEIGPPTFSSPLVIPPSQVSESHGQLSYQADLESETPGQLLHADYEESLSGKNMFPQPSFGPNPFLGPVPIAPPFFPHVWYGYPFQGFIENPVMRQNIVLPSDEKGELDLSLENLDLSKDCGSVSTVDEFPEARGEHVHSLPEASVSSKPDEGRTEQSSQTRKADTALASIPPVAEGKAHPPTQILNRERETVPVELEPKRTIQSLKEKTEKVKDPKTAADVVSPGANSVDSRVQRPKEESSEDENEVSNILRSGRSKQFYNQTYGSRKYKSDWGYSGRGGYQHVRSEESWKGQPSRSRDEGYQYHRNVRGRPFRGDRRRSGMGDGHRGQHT
Outline: as §1

OTUD5 = molecular target: T5, OTUD5 (UniProt Q96G74)
T5 sequence (whole entry): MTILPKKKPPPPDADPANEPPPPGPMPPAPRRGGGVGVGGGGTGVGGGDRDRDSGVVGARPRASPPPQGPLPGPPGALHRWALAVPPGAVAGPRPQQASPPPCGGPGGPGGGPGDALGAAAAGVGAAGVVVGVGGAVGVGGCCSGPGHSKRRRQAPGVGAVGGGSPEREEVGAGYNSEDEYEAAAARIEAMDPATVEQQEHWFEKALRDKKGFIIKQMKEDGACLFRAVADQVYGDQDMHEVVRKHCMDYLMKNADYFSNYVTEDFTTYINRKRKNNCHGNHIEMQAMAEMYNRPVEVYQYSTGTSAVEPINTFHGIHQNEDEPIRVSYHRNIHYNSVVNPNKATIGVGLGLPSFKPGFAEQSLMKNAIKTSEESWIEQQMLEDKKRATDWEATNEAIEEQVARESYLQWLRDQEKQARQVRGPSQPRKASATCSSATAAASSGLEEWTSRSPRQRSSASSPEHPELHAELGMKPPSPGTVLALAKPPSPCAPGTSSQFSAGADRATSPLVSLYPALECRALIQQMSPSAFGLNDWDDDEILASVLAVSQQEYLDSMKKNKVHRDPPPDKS
Outline: as §1

Sequence of EIF3F (O00303 whole entry): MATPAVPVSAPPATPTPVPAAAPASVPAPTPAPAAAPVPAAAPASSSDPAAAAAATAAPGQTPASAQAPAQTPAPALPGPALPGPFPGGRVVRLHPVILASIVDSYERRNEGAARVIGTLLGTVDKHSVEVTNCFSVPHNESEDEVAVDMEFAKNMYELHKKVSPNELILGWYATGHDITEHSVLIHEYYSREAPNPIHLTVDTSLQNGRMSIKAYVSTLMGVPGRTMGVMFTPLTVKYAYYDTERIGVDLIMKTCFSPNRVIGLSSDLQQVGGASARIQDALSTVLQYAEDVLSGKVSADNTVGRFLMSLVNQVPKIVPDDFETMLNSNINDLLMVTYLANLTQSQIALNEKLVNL
Sequence of EIF3H (O15372 whole entry): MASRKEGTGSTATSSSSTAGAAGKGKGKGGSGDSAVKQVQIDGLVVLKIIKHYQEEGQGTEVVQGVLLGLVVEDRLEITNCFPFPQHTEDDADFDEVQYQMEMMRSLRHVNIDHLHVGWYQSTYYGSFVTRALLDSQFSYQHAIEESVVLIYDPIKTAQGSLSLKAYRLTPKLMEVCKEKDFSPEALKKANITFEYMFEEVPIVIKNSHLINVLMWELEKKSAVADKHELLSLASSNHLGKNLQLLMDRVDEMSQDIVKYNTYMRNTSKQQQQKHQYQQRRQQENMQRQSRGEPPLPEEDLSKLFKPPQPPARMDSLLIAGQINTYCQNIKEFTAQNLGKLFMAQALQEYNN
Sequence of ATXN3 (P54252 whole entry): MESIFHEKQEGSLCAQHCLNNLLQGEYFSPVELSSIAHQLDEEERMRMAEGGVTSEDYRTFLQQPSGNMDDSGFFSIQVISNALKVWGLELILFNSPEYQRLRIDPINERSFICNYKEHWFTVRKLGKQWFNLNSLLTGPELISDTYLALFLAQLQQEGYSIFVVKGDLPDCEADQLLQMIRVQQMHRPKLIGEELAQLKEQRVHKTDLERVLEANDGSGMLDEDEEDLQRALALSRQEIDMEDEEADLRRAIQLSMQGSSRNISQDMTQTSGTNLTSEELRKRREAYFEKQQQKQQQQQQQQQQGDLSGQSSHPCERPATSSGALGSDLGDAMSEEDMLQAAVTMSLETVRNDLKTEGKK
Sequence of OTUB1 (Q96FW1 whole entry): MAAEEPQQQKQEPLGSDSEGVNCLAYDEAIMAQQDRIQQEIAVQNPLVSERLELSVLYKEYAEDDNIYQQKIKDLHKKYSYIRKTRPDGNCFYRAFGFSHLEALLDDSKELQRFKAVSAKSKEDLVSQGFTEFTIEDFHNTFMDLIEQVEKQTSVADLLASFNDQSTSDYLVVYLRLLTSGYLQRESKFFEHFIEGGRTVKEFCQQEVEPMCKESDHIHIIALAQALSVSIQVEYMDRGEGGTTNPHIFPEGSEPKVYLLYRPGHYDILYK

## COc1cccc(CN(C)C(=O)CCl)c1
ALG13
  log2 ratio of Biotin-Ahx-Ub-VS probe labelling: -0.0162
ATXN3
  log2 ratio of Biotin-Ahx-Ub-VS probe labelling: -0.781
BAP1
  log2 ratio of Biotin-Ahx-Ub-VS probe labelling: -2.68 (active)
EIF3F
  log2 ratio of Biotin-Ahx-Ub-VS probe labelling: 0.0528
EIF3H
  log2 ratio of Biotin-Ahx-Ub-VS probe labelling: -0.0896
FAM105A
  log2 ratio of Biotin-Ahx-Ub-VS probe labelling: -0.419
OTUB1
  log2 ratio of Biotin-Ahx-Ub-VS probe labelling: 0.00861
OTUD4
  log2 ratio of Biotin-Ahx-Ub-VS probe labelling: -0.462
OTUD5
  log2 ratio of Biotin-Ahx-Ub-VS probe labelling: -0.999

From the supplement of paper PMC11732987, “Enantioselective OTUD7B fragment discovery through chemoproteomics screening and high-throughput optimisation” (Communications Chemistry, 2025)
